Data from PubChem BioAssay AID2216 (Broad Institute, 2009).
The campaign covered roughly 300,000 compounds. About 3,300 (1.1%) were called active. About 6% were inconclusive and are not listed. For the sample, actives were picked, then their nearest neighbours and some compounds at random. Values without a mark were called inactive.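 How the source made its calls: active means more than half of the replicate wells show a fall in the fluorescence ratio signal beyond about 16% (limit read from the data, passing the limit was not always enough); inconclusive means exactly half of the replicate wells pass the set limit; inactive means fewer than half of replicates pass the limit.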

These compounds were tested on Ran GTPase (GTP-bound) - importin-beta complex (assay: inhibitors of RanGTP-importin-beta interaction, primary screen, biochemical, FRET, CFP-Ran, YFP-importin-beta, homogeneous (AID 2216;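 further: 0% = DMSO wells and 100% = Ran loaded with GDP instead of GTP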)). Conditions: cell-free CFP-Ran/YFP-importin-beta FRET ratio; stronger effect = higher value; concentration not given here.

SMILES	inhibition
Cc1cccc(NC(=O)N2CCCCCC2)c1C	2.28%
Cc1nn(CC(=O)Nc2ccc(F)cc2)c(=O)c2ccccc12	0.000866%
CCC1CCC/C1=N\NC(=O)c1ccc(Cl)cc1 (centres undefined)	-0.716%
Cc1cccc(NC(=O)c2cccc(S(=O)(=O)N3CCCC3)c2)n1	1.93%
CCOC(=O)/C(C#N)=C/c1ccc(N2CCN(Cc3ccccc3)CC2)cc1	72.8% (active)
CN(C)CCCn1c(N)c(C#N)c2nc(C#N)c(C#N)nc21	27.1% (active)
Cc1cc(O)cc(O)c1C(=O)Cc1cnn(-c2ccccc2)c1	0.165%
O=C1C=C(c2ccccc2)CCC1	3.08%
CC(=O)Nc1ccc(NC(=O)CS(=O)(=O)c2cn(CC(=O)N3CCCCC3)c3ccccc23)cc1	-0.901%
CC(C)Nc1nnc(SC(C)C(=O)N(C)C2CCCCC2)s1 (centres undefined)	2.7%
COc1ccc(C(CNC(=O)c2cccc(S(=O)(=O)Nc3ccccc3Cl)c2)N2CCOCC2)cc1 (centres undefined)	10.7%
CCN1C(=O)[C@H]2[C@@H](c3ccc(SC4CCCCC4)c(OC)c3)N[C@@](Cc3ccccc3)(C(=O)OC)[C@H]2C1=O	-1.26%
CCn1nc(NC(=O)c2ccco2)c2cc3ccc(C)cc3nc21	23.1% (active)
CCCNC(=O)c1c(N)n(-c2ccc(S(N)(=O)=O)cc2)c2nc3ccccc3nc12	12.3%
CC(C)CN(C(=O)COC(=O)c1ccc(Cl)c(N)c1)c1c(N)n(Cc2ccccc2)c(=O)[nH]c1=O	3.15%
Cc1cc(C)c(-c2c(O)c3ccccc3n(C)c2=O)c(C)c1	-1.11%
Nc1cccc2c1C(=O)N(Cc1nnc(-c3ccccc3Br)o1)C2=O	35.1% (active)
CCCCN(C(=O)c1ccc(S(=O)(=O)N2CCOCC2)cc1)C1CCS(=O)(=O)C1 (centres undefined)	-4.84%
CCc1noc(C)c1C(=O)NNC(=O)c1ccc(F)cc1	3.18%
COc1ccc(CNc2nnnn2C)cc1	0.267%
Cc1cc(=O)[nH]c(SCc2ccc(Cl)cc2)n1	2.35%
C=CCSc1nnc2c(n1)-c1cccc3cccc-2c13	6.48%
COc1ccc(NC(=O)CN(C)C(=O)c2cccc(S(=O)(=O)N3CCN(c4ccccc4)CC3)c2)cc1	5.36%

SMILES	inhibition
Cc1ccc2nc3c(cc(C(=O)NCCc4ccccc4)c(=N)n3CC3CCCO3)c(=O)n2c1 (centres undefined)	182% (active)
CC(C)(C)Oc1ccccc1Nc1nc(NCCO)nc(N2CCCC2)n1	-2.11%
Brc1cnc2ccccc2c1N1CCCCC1	-1.98%
COc1ccc2c(CN3CCN(S(=O)(=O)c4cccs4)CC3)cc(=O)oc2c1	-2.73%
COc1ccccc1C(=O)NCCC(=O)NCC(c1ccco1)N1CCCCC1 (centres undefined)	2.56%
Cn1nccc1C(=O)NC1CCCc2c1cnn2-c1ccccc1F (centres undefined)	1.44%
Fc1ccccc1COc1cccc2cccnc12	1.44%
O=C(N1CCOCC1)N1CCOCC1	-2.74%
COC(=O)C1=C(C)N(c2ccc(Br)cc2)C(=O)/C1=C\c1ccco1	5.89%
COc1ccc(C(C#N)(CC(=O)O)c2cnccn2)cc1OC (centres undefined)	5.73%
CCCCOc1ccc(CSC(=N)N)cc1[N+](=O)[O-]	-0.296%
CCN(CC(=O)Nc1c(F)cccc1F)C(=O)CN1c2cccc3cccc(c23)S1(=O)=O	-0.907%
CCCC[C@@H]1CN=C(N)N1CCCC	5.62%
CCN1C(=O)[C@H]2[C@@H](c3ccc(-c4ccc(F)cc4)cc3)N[C@@](Cc3ccccc3)(C(=O)OC)[C@H]2C1=O	-2.12%
O=[N+]([O-])c1ncc(Br)cc1Nc1ccccc1	6.49%
CCN(CCCNC(=O)c1ccc2c(c1)NC(=O)CN2C)c1cccc(C)c1	20.7% (active)
O=C(COc1ccccc1)Nc1cc2c3c(c1)CC(=O)N3CCC2	0.812%
Cc1ccc(-n2nc3cc(Cl)c(NC(=O)c4ccco4)cc3n2)cc1	-2.85%
Cc1ncc(CO)c(/C=N/NC(=O)c2cccc(S(=O)(=O)N3CCCC3)c2)c1O	38.4% (active)
COC(=O)c1ccc(C(=O)OC)c(NC(=S)N2CCN(c3cc(Cl)ccc3C)CC2)c1	6.93%
COc1ccccc1CCC(=O)OCC(=O)N1CCN(S(=O)(=O)c2ccc(C)cc2C)CC1	-0.0627%
COc1ccc(C2C(C#N)=C(N)N(c3ncn[nH]3)C3=C2C(=O)CCC3)cc1 (centres undefined)	2.61%
CC(C)(C)c1ccc(C(=O)NCCn2c(N)c(C#N)c3nc4ccccc4nc32)cc1	82.8% (active)

SMILES	inhibition
COCC1CCN(C(=O)c2ccc3oc(Cc4ccccc4)nc3c2)C1 (centres undefined)	1.03%
Cc1cccc2cc(C#N)c(N3CCCC3)nc12	39.6% (active)
CCOC(=O)N1CCN(C(=O)c2ccc(S(=O)(=O)Nc3cccc(C(F)(F)F)c3)cc2)CC1	-0.937%
CCOC(=O)c1cccc(NC(=O)c2ccc(F)cc2F)c1	-2.82%
CCOC(=O)c1c(-c2ccccc2)oc2ccc(OCC(N)=O)cc12	0.113%
Cc1ccc(C(=O)Nc2cccc3ncccc23)cc1[N+](=O)[O-]	-5.75%
OCCNCc1cccc(OCc2ccccc2Cl)c1	17.6% (active)
O=C(NNC(=O)c1ccc(-c2ccccc2)cc1)Nc1ccccc1	2.69%
O=S(=O)(NC1CCCCC1N1CCCCC1)c1ccc(Cl)cc1 (centres undefined)	2.32%
C/C(=N\N)c1c(-c2ccccc2)c2cc(Br)ccc2[nH]c1=O	21.4% (active)
CCN(CC)c1nc(-c2ccccc2)cc(C(F)(F)F)c1C#N	25.9% (active)
CCOC(=O)c1cc2c(=O)n3ccccc3nc2n(CC(C)C)c1=NC(=O)c1c(-c2c(F)cccc2Cl)noc1C	94.5% (active)
O=C(O)c1ccccc1CSc1nc2ccccc2s1	-3.5%
Cc1ccccc1NC(=O)Cn1c(=O)n(CC2CCCO2)c(=O)c2ccccc21 (centres undefined)	0.402%
N#CCN(C(=O)COC(=O)C1CC2CCCC(C1)C2=O)c1ccccc1 (centres undefined)	-5.07%
O=C1OC(/C=C/c2ccccc2)=NC/1=C/c1ccco1	0.891%
COc1cccc(C(=O)c2cc3ccc(O)cc3oc2=O)c1	26.4% (active)
COC(=O)c1ccc(C(=O)OC)c(NC(=S)N2CCN(c3ccc(F)cc3)CC2)c1	6.98%
O=C(Nc1cc2c3c(c1)CC(=O)N3CCC2)c1ccccc1F	0.312%
Cc1nc(Nc2ccc3c(c2)OCCO3)c2nnn(Cc3ccccc3Cl)c2n1	3.56%
CCCCNC(=O)CCNC(=O)c1ccc(C(C)(C)C)cc1	3.77%
OCc1ccc(-c2ccccc2)c(-c2ccccc2)c1	3.41%
CN(C)N1C(N)=C(C#N)C(c2ccc(Br)cc2)C2=C1CCCC2=O (centres undefined)	-0.393%

SMILES	inhibition
COCCNc1ncnc2c1nc1n2CCCC1	-7.47%
NC(=O)CCN1CCN(S(=O)(=O)/C=C/c2ccccc2)CC1	3.03%
COc1ccc(CNC(=O)C2CCCC2)cc1	-1.07%
CC(=O)Nc1ccc(C(=O)/C=C/c2ccc[nH]2)cc1	16.6% (active)
COc1ccc(NC(=O)CSc2nnc(Cc3ccccc3)c(=O)n2N)cc1	-2%
COc1ccc(C(=O)Nc2cccc(NC(=O)c3ccc(OC)cc3OC)n2)c(OC)c1	3.03%
Cn1c2ccccc2n2c(=O)c(=O)n(CC(=O)c3ccc(F)cc3)nc12	23.2% (active)
COCCN1C(=O)N[C@@H](CCc2ccccc2)[C@H](C(C)=O)[C@H]1C	-2.31%
O=C(Oc1ccc(-c2nnco2)cc1)c1ccc(F)c(S(=O)(=O)N2CCOCC2)c1	1.51%
CC(Sc1nc(-c2ccccc2)cc(C(F)(F)F)n1)C(=O)Nc1ccc2c(c1)OCO2 (centres undefined)	-1.24%
O=C(Nc1ccc(C(=O)N2CCOCC2)cc1)Nc1cccc(C(F)(F)F)c1	-2.36%
NC(=O)c1c(Nc2nc3c(F)cccc3s2)sc2c1CCCC2	154% (active)
O=C(Nc1ccc(OCC(=O)N2CCOCC2)cc1)c1cc(F)c(F)cc1Cl	3.93%
CC1CN(c2cc(=O)n(Cc3ccc(F)cc3)c(=O)[nH]2)CC(C)O1 (centres undefined)	8.41%
O=C(NC1CC1)C1=C[C@H](c2coc3ccccc3c2=O)C[C@H](OCCCCO)O1	8.31%
COc1ccc(N=C(C)c2sc3ccccc3c2O)cc1	39.4% (active)
CCN1C(=O)[C@@H]2[C@@H](c3ccc(-c4cccc(Cl)c4)cc3)N3CCC[C@@]3(C(=O)OC)[C@@H]2C1=O	0.656%
CC(OC(=O)c1ccc(-n2cnnn2)cc1)C(=O)NCc1ccccc1 (centres undefined)	3.57%
CCN(CC)c1ccc(NC(=O)c2ccc(=O)[nH]c2)cc1S(=O)(=O)Nc1ccc(OC)cc1	-0.956%
Cc1ccc(-n2c(O)c(C=Nc3ccc(S(=O)(=O)Nc4ncccn4)cc3)c3ccccc3c2=O)cc1C	-1.55%
